Sampled rows, rich in hits. Any-hit rate of the full collection: about 10%.
JMJD2A Tudor = blocks the human JMJD2A Tudor domain; O75164; Potency, µM (doses to about 114 µM), for the others: at the top dose activity change, negative = inhibition, usual class: inhibitors; AlphaScreen JMJD2A-Tudor / H3K4me3 peptide binding; hit rate 4.4% among 390,000; note: % is set by controls: 0 for no effect and ±100 for the full control effect; nearly all actives have a fitted effect of over 50% in size
GLS inhibitor = blocks human kidney-isoform glutaminase activity. O94925. GLS enzymatic activity, qHTS titration. Potency, µM (doses to about 45.5 µM), inactives show at the highest dose activity change, negative = inhibition, hits mostly inhibitors. hit rate 0.21% among 410,000; note: % is set by controls: 0 for no effect and ±100 for the full control effect
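Two-point fluorescence kinetic (t0, 30 min RT) for hKGA; glutamate detected via glutamate oxidase–HRP–Amplex Red. Substrate: 1 mM L-glutamine solution; buffer 45 mM KH2PO4, pH 8.2.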
BAZ2B inh = blocks human BAZ2B; hit rate 4.4% among 360,000; AlphaScreen BAZ2B-H3K14Ac peptide displacement; Q9UIF8; Potency, µM (doses to about 114 µM), without a hit: at the highest dose activity change, negative = inhibition, hits mostly inhibitors; note: % is set by controls: 0 for no effect and ±100 for the full control effect; nearly all actives have a fitted effect of over 60% in size
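BAZ2B (50 nM) with biotin-H3(5-23)K14Ac peptide (50 nM) in PBS pH 7.4, 0.01% Tween-20, preformed 30 min, then compound 30 min at room temperature; top concentration 110uM. AlphaScreen streptavidin donor/nickel chelate acceptor beads (10 ug/mL final), 20 min dark, signal read.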
G9a block = blocks human histone lysine methyltransferase G9a; Q96KQ7; G9a H3K9 monomethylation, AlphaScreen, 2 h; Potency, µM (series often up to 102 µM), without a hit: at the top dose activity, negative = inhibition, actives largely listed as inhibitors; hit rate 8.8% among 350,000; note: % is set by controls: 0 for no effect and ±100 for the full control effect; nearly all actives have a fitted effect of over 75% in size
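G9a (20 nM) preincubated 15 min RT with compounds, then 500 nM biotinylated H3K9 peptide and 20 uM SAM added; 2 h RT reaction. Monomethyl-H3K9 product detected by AlphaScreen with anti-H3K9me1 antibody, streptavidin donor and anti-rabbit IgG acceptor beads.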
HP1b chromo inh = inhibitors of HP1-beta chromodomain binding to methylated histone tails; AlphaScreen HP1-beta / biotin-H3K9me3 peptide binding; Potency, µM (top dose mostly 114 µM), without a hit: top-dose activity change, negative = inhibition, hits mostly inhibitors; hit rate 0.56% among 390,000; P83916; AID 540317; note: nearly all actives have a fitted effect of over 70% in size
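HP1-beta protein (50 nM final) preincubated 30 min at room temperature with biotinylated H3(1-18)K9me3 peptide (50 nM) in PBS pH 7.4, 0.01% Tween-20, then compound added for 30 min. AlphaScreen streptavidin donor/nickel chelate acceptor beads (10 ug/mL final), 30 min dark, luminescence read.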
* hit, by the source's call; ? = inconclusive; . = not tested or not shown; ! = a repeat was not active; [ ] = dose if it differs, or a comment. Calls come from the whole dose curve; as a rule, active = well fitted curve in the direction sought with a large enough effect; inconclusive = small, poorly fitted or top-dose-only effect, or another doubt; inactive = no such curve, though single readings can be large; an effect the other way counts as inactive or inconclusive. Potency is the fitted concentration of half-maximal effect.

SMILES	JMJD2A Tudor	GLS inhibitor	BAZ2B inh	G9a block	HP1b chromo inh
C(=N\Nc1nc2ccccc2[nH]1)/c1ccc2c(c1)OCO2	-35%	46%	-21%	-7%	14%
CCOC(=O)/C=C/C(=O)Nc1ccc(S(=O)(=O)N(C)c2ccccc2)cc1	-29%	13%	-17%	45µM*	8%
CC1=NN(c2ccccc2)C(=O)C1N=Nc1ccc(N)cc1 (stereo not given)	?	-14%	13µM*	?	?
COc1ccc(/C=C2\SC(=S)N(C(Cc3ccccc3)C(=O)O)C2=O)cc1 (stereo not given)	?	-11%	40µM*	25µM*	?
CC1CCCC(C)N1/N=C/c1cccc([N+](=O)[O-])c1 (stereo not given)	?	3%	11%[0.457 µM]	-17%[59 µM]	-33%
CCCOC(=O)c1cc(-c2ccc(/C=C3/C(=O)N(C)C(=O)C(C#N)=C3C)o2)ccc1Cl	56µM*	25%	.	.	?
COc1cccc(-c2nc(CS(=O)(=O)CC(=O)NCc3ccc(C)cc3)c(C)o2)c1	-15%	-12%	-15%	-17%[59 µM]	42%
COc1ccc(-c2cc3nc(C)c(CCC(=O)Nc4ccc(F)cc4F)c(C)n3n2)c(OC)c1	-7%	-3%	-1%	4%[59 µM]	34%
CC1=C(C(=O)O)N2C(=O)[C@@H](NC(=O)C(N)C3=CCC=CC3)[C@H]2SC1 (stereo not given in full)	.	.	.	12µM*!	.
CN(/N=C/c1cc([N+](=O)[O-])ccc1O)c1ccccc1	-11%	9%	-7%	15%[59 µM]	32%
Cc1occc1C(=O)Nc1nn[nH]n1	45µM*	6%	?	45µM*	0%
COc1ccc(N2CCN(CC(=O)Nc3cc(C)cc(C)c3)CC2)cc1	?	2%	?	79µM*	-20%
O=c1[nH]c(=S)[nH]c2nc(-c3cccs3)cc(C(F)(F)F)c12	-15%	-11%	-6%	79µM*	36%
CCOc1ccc(NC(=O)CN(C)C(=O)c2cccc3ccccc23)cc1OCC	-19%	4%	-9%	-7%	9%
CCNS(=O)(=O)c1ccc(NC(=O)c2ccc(Cn3cc([N+](=O)[O-])cn3)o2)cc1	-10%	14%	16%	50µM*	1%
COc1cccc2c1C(=O)c1c(O)c3c(c(O)c1C2=O)C[C@@](O)(C(=O)CO)C[C@@H]3OC1C[C@@H](N)[C@H](O)[C@H](C)O1 (stereo not given in full)	.	.	.	14µM*	.
CCCCN(Cc1ccccc1)C1CCN(Cc2ccccc2)CC1	-6%	-4%	1%	.	20%
Cc1ccc(-c2nc(NCCN(C)C)c3ccccc3n2)cc1	-16%	-1%	2%	-5%	11%
O=C1Nc2ccccc2N=C(c2ccccc2)C1N1CCOCC1 (stereo not given)	-7%	-8%	1%	40µM*	41%
COc1cccc(C(=O)N(Cc2cccnc2)c2nc3c(OC)ccc(C)c3s2)c1OC	?	-1%	?	?	6%
CC(=O)C[C@H]1c2ccccc2S(=O)(=O)N1c1ccccc1	-28%	-1%	.	.	10%
C=CCOC(=O)c1cc(-c2ccc(/C=C3\C(=O)NC(=O)C(C#N)=C3C)o2)ccc1Cl	50µM*	-28%	35µM*	8.9µM*	-97%
CCOc1ccc(C(=O)OCc2cc(=O)n3nc(C(C)C)sc3n2)cc1	-8%	6%	-11%	-2%[59 µM]	26%
CC1=NN(C(=O)c2ccccc2Cl)C(O)(c2ccccc2)C1 (stereo not given)	-19%	-4%	-22%	7%	46%
CCN(CC)S(=O)(=O)c1cccc(C(=O)NCC2CCCCC2)c1	28µM*	?	2%	-9%	8%
SMILES	JMJD2A Tudor	GLS inhibitor	BAZ2B inh	G9a block	HP1b chromo inh
COc1ccc(N2CC(NC(=O)C(=O)c3c[nH]c4ccccc34)CC2=O)cc1 (stereo not given)	5%	7%	4%	5%[59 µM]	30%
O=C(NCCN1CCOCC1)c1ccc(NS(=O)(=O)c2cccc([N+](=O)[O-])c2)cc1	-2%	12%	14%	50µM*	14%
CCOC(=O)Cc1ccc(NC(=O)N(Cc2ccc(CC)cc2)Cc2cn[nH]c2-c2ccc(OC)cc2)cc1	20%	0%	0%	2%[59 µM]	65%
Cc1nnc(N2C(=O)C(O)=C(C(=O)c3ccco3)C2c2ccc(C(C)C)cc2)s1 (stereo not given)	?	8%	-12%	45µM*	36%
COc1cccc(CNC(=O)c2cc3c(cc2Cl)N2CCCCCC2=NS3(=O)=O)c1	-9%	1%	10%	11µM*	33%
CCN(CC)CCN(C(=O)c1ccc(S(=O)(=O)N2CCCCC2)cc1)c1nc2cc3c(cc2s1)OCO3	?	0%	?	50µM*	-8%
COc1ccc(OCC(=O)N(C)Cc2ccccc2)cc1	-17%	2%	3%	21%	40%

Screening results from PubChem.
